The values that follow come from ChEMBL document CHEMBL1157539, “Thousands of chemical starting points for antimalarial lead identification” (Nature, 2010).

One may read the Inhibition as the share of the control response that was lost under treatment. Lower therefore signals little suppression.

Holding throughout (format): functional
In assay [1] the test system is Plasmodium falciparum. The assay can be described thus: GSK_TCMDC: Inhibition of Plasmodium falciparum 3D7 in whole red blood cells, using parasite LDH activity as an index of growth. Test compounds present at 2uM.
The test system of assay [2] is Plasmodium falciparum. Nature of the assay: GSK_TCMDC: Inhibition of Plasmodium falciparum Dd2 in whole red blood cells, using parasite LDH activity as an index of growth. Test compounds present at 2uM.
The test system of the next assay is HepG2. The assay can be described thus: GSK_TCMDC: Percent inhibition of human HepG2 cell line. Test compounds present at 10uM.

The structures appear in SMILES notation.

`Cl.Oc1ccc(CCCc2cc(Oc3c(I)cc(CCc4ncc[nH]4)cc3I)ccc2O)cc1`: the Inhibition with Plasmodium falciparum [1] is 95%; in the assay on Plasmodium falciparum [2], 7%; in the assay with HepG2, 26%.

Take `Cc1ccc2[nH]ncc2c1N(CC1CCCCC1)c1ccnc(Nc2ccc(OCC(O)CN3CC=CCC3)cc2)n1.O=CO` (stereo not given): the Inhibition in the assay with Plasmodium falciparum [1] is given as 100%; in the assay on Plasmodium falciparum [2], 79%; with HepG2 it was 29%.

With `N#CCCN1CCN(Cc2ccc(-c3cccc(-c4nc5cc(F)ccc5[nH]4)c3)cc2)CC1.O=C(O)C(F)(F)F`, the values for the Inhibition in the assay with Plasmodium falciparum [1], in the assay on Plasmodium falciparum [2] and in the assay on HepG2 were 91%, 17% and 16%, respectively.

With `Cl.N=C(N)NN=Cc1c2ccc(Cl)cc2c(Cl)c2ccc(Cl)cc12`, the figures for the Inhibition with Plasmodium falciparum [1], in the assay on Plasmodium falciparum [2] and in the assay on HepG2 were 100%, 90% and 28%, respectively.

Regarding `CN1CCCN(Cc2ccc(-c3cccc(NC(=O)c4cccc(Cl)c4)c3)cc2)CC1.O=C(O)C(F)(F)F`, the Inhibition is recorded as 100% in the assay on Plasmodium falciparum [1], 32% in the assay with Plasmodium falciparum [2] and 33% in the assay with HepG2.

For the molecule `Cc1cc(-c2ccc3c(c2)CCN(CCC2CCC(NC(=O)/C=C/c4ccccc4F)CC2)CC3)on1.Cl` (stereo not given), the values for the Inhibition in the assay with Plasmodium falciparum [1], in the assay on Plasmodium falciparum [2] and with HepG2 were 94%, 13% and 26%, respectively.

For the molecule `CCN(Cc1ccc(-c2ccc(C(F)(F)F)cc2)cc1)C(=O)Cn1c(SCc2cccc(F)c2F)cc(=O)c2cc(CN3CCCCC3)ccc21.Cl`, the results for the Inhibition with Plasmodium falciparum [1], in the assay on Plasmodium falciparum [2] and in the assay on HepG2 were 100%, 50% and 95%, respectively.

`COc1ccc2nc3cc(Cl)ccc3c(NCCCN3CCNCC3)c2c1.Cl`: the Inhibition with Plasmodium falciparum [1] came out at 100%; with Plasmodium falciparum [2], 74%; with HepG2 it was 18%.

`CN(c1ccc2c(c1)nc(NCc1ccc(F)cc1)n2C)c1ccnc(Nc2ccc(CS(C)(=O)=O)cc2)n1.Cl`: the values for the Inhibition in the assay on Plasmodium falciparum [1], with Plasmodium falciparum [2] and in the assay with HepG2 were 97%, 79% and 48%, respectively.

As for `COc1ccc2cc(-c3nc(-c4c(Cl)cccc4Cl)[nH]c3-c3ccnc(NCCCN4CCCCC4C)c3)ccc2c1.O=C(O)C(F)(F)F` (stereo not given), the Inhibition was 94% in the assay with Plasmodium falciparum [1], 86% with Plasmodium falciparum [2] and 19% with HepG2.
